Read-out in experiment [1]: Vascular cell adhesion molecule 1 (VCAM1), VCAM1 (gene 7412)
The experiment can be described thus: BSK_MyoF_VCAM1: BioMAP Diversity Plus: MyoF Assay for Vascular cell adhesion molecule 1 (VCAM1) Biomarker Activity (AID 2284231). To be noted: primary human lung fibroblasts. In short, it runs like this: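 Steps: fibroblasts from human lung exposed to compound; biomarker quantified by ELISA at 24 h; values analysed for upward change over the DMSO baseline.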

Read-out in experiment [2]: Collagen I, COL1A1 (gene 1277)
The experiment can be described thus: BSK_MyoF_CollagenI: BioMAP Diversity Plus: MyoF Assay for Collagen I Biomarker Activity (AID 2284238). To be noted: primary human lung fibroblasts. In short, it runs like this: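 Multiplexed primary human lung fibroblast system; Collagen I measured by ELISA at 24 h post-dose. Increases are referenced to DMSO.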

Read-out in experiment [3]: Collagen III, COL3A1 (gene 1281)
In words: BSK_MyoF_CollagenIII: BioMAP Diversity Plus: MyoF Assay for Collagen III Biomarker Activity (AID 2284239). To be noted: primary human lung fibroblasts. In short, it runs like this: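 Compounds are added to primary human lung fibroblasts and left for 24 hours. Collagen III is then quantified by ELISA. Analysis takes DMSO as baseline and fits increases in signal.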

Read-out in experiment [4]: Interleukin 17F (IL17F), IL17F (gene 112744)
In words: BSK_BT_xIL17F: BioMAP Diversity Plus: BT Assay for Interleukin 17F (IL17F) Biomarker Activity (AID 2284243). The conditions noted are these: primary human B cells with PBMC. The procedure, abridged:
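Measures secreted IL-17F from a human B cell plus PBMC co-culture at 24 h post-dose by Luminex xMAP, with DMSO defining baseline activity.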

Read-out in experiment [5]: Actin alpha 1 (ACTA1), ACTA1 (gene 58)
The experiment can be described thus: BSK_MyoF_ACTA1: BioMAP Diversity Plus: MyoF Assay for Actin alpha 1 (ACTA1) Biomarker Activity (AID 2284244). To be noted: primary human lung fibroblasts. In short, it runs like this:
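Human lung fibroblasts (MyoF system) dosed with test chemical for 24 h; α-SMA measured by ELISA. Gain of signal fitted relative to DMSO negative control as baseline.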

Read-out in experiment [6]: Interleukin 2 (IL2), IL2 (gene 3558)
In words: BSK_BT_xIL2: BioMAP Diversity Plus: BT Assay for Interleukin 2 (IL2) Biomarker Activity (AID 2284245). To be noted: primary human B cells with PBMC. In short, it runs like this: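 Human B cells co-cultured with PBMC, exposed to test chemical for 24 h. Secreted IL-2 quantified by Luminex xMAP bead immunoassay; activity fitted in the positive direction relative to DMSO vehicle baseline.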

Read-out in experiment [7]: Basic fibroblast growth factor (bFGF), FGF2 (gene 2247)
In words: BSK_MyoF_bFGF: BioMAP Diversity Plus: MyoF Assay for Basic fibroblast growth factor (bFGF) Biomarker Activity (AID 2284246). To be noted: primary human lung fibroblasts. In short, it runs like this:
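Human lung fibroblasts were dosed with chemicals and bFGF was quantified by ELISA 24 h later. Activity was fitted in the gain-of-signal direction relative to DMSO as negative control and baseline. Parallel SRB total-protein staining tracked overt cytotoxicity.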

A short description of experiment [8]: TAMU_HCS_1.5hr_SingleDonor1434_Cytotoxicity: Cytotoxicity Assessment using High-content Screening (HCS) Fluorescent Imaging for the Texas A&M University (TAMU) 1.5-hr Human Induced Pluripotent Stem Cell (iPSC)-derived Cardiotoxicity Assay (AID 2284234; active = hit-call score of the fitted dose curve at least 0.9, where 1 is the maximum). The procedure, abridged: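 Human iPSC-derived cardiomyocytes dosed at 0.2, 1, 10, 100 uM final (0.5% DMSO) for 90 min at 37 C. Hoechst 33342-stained nuclei counted by 10x high-content imaging; POD is EC10, a 10% drop in total cell count versus DMSO.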

Records with an inconclusive call do not appear. The source made the active and inactive calls. The calls were made as follows, unless noted: active = hit-call score of the fitted dose curve at least 0.9, where 1 is the maximum; inactive = score below 0.9.

In the case of `Nc1cc([N+](=O)[O-])ccc1Cl`, the result in experiment [1], in experiment [2], in experiment [3], in experiment [4], in experiment [5] and in experiment [6] was inactive. In addition, the outcome in experiment [7] was inactive.

In the case of `CCCCC(CC)COCCC#N` (centres undefined), the result in experiment [1], in experiment [2], in experiment [3], in experiment [4], in experiment [5] and in experiment [6] was inactive. The result in experiment [7] was inactive.

Usually AC50 stands for the concentration giving half of the maximal activity seen. With `CNC[C@H](O)c1cccc(O)c1`, the outcome in experiment [1], in experiment [2], in experiment [4], in experiment [5], in experiment [6] and in experiment [7] was inactive. Moreover, in experiment [3], the AC50 is 0.016 µM (active).

As for `O=C(O)c1cn(C2CC2)c2cc(N3CCNCC3)c(F)cc2c1=O`, the outcome in experiment [1], in experiment [2], in experiment [3], in experiment [4], in experiment [5] and in experiment [6] was inactive. The outcome in experiment [7] was inactive.

On to `CCc1c(C)cc(N)c(CC)c1N`, for which the result in experiment [1], in experiment [2], in experiment [3], in experiment [4], in experiment [5] and in experiment [6] was inactive. Further, the outcome in experiment [7] was inactive.

Regarding `O=C=NC1CCC(CC2CCC(N=C=O)CC2)CC1` (centres undefined), the outcome in experiment [1], in experiment [2], in experiment [3], in experiment [4], in experiment [5] and in experiment [6] was inactive. For the same compound, the outcome in experiment [7] was inactive.

`O=C(O)C[C@H](O)C[C@H](O)/C=C/c1c(C2CC2)nc2ccccc2c1-c1ccc(F)cc1`: the result in experiment [1], in experiment [2] and in experiment [7] was inactive. In addition, the AC50 is 2.16 µM (active) in experiment [3], 3.26 µM (active) in experiment [4], 1.37 µM (active) in experiment [5] and 5 µM (active) in experiment [6].

For `c1ccc2c(c1)c1cccc3ccc4cccc2c4c31`, the outcome in experiment [1], in experiment [8], in experiment [2], in experiment [3], in experiment [5] and in experiment [6] was inactive. For the same compound, the outcome in experiment [7] was inactive. Besides, the AC50 in experiment [4] was 20 µM (active).

For `O=C1CCCCCCCCCCCCCCO1`, the AC50 in experiment [1] is 20 µM (active); in experiment [2], 8.87 µM (active); in experiment [3], 20 µM (active); in experiment [4], 31.2 µM (active); in experiment [5], 13.9 µM (active); in experiment [6], 32.9 µM (active). In addition, in experiment [7], the result was inactive.

Take `CC(C)c1ccc(C(C)C)cc1`: the result in experiment [1], in experiment [2], in experiment [3], in experiment [4], in experiment [5] and in experiment [6] was inactive. Also, the outcome in experiment [7] was inactive.

Regarding `CC1COc2ccccc2N1C(=O)C(Cl)Cl` (centres undefined), the AC50 in experiment [1] was 20 µM (active); in experiment [2], 14.4 µM (active); in experiment [3], 29.6 µM (active); in experiment [5], 20 µM (active). Besides, the result in experiment [4], in experiment [6] and in experiment [7] was inactive.

Take `c1ccc2sc(SN(C3CCCCC3)C3CCCCC3)nc2c1`: the result in experiment [1], in experiment [2], in experiment [3], in experiment [4], in experiment [6] and in experiment [7] was inactive. Moreover, in experiment [5], the AC50 was 5.57 µM (active).

As for `C#C[C@]1(O)CC[C@H]2[C@@H]3CCC4=Cc5oncc5C[C@]4(C)[C@H]3CC[C@@]21C`, the AC50 in experiment [1] is 20 µM (active); in experiment [3] it was 28.1 µM (active); in experiment [4] it was 25.3 µM (active); in experiment [6], 28.6 µM (active); in experiment [7] it was 30.8 µM (active). For the same compound, the result in experiment [2] and in experiment [5] was inactive.

In the case of `O=C(O)c1cn(-c2ccc(F)cc2)c2cc(N3CCNCC3)c(F)cc2c1=O`, the outcome in experiment [1], in experiment [2], in experiment [3], in experiment [4], in experiment [5] and in experiment [6] was inactive. Further, the outcome in experiment [7] was inactive.

Take `C=C[Si](OCC)(OCC)OCC`: the result in experiment [1], in experiment [2], in experiment [3], in experiment [4], in experiment [5] and in experiment [6] was inactive. In experiment [7], the result was inactive.

Take `O=P(c1ccccc1)(c1ccccc1)c1ccccc1`: the outcome in experiment [1], in experiment [2], in experiment [3], in experiment [4], in experiment [5] and in experiment [6] was inactive. Also, the result in experiment [7] was inactive.

For the compound `Cc1ccc(Nc2ccc(O)c3c2C(=O)c2ccccc2C3=O)cc1`, the result in experiment [1], in experiment [2], in experiment [3], in experiment [4], in experiment [5] and in experiment [6] was inactive. Besides, the outcome in experiment [7] was inactive.

With `C=C(C)C(=O)O[C@H]1C[C@@H]2CC[C@@]1(C)C2(C)C`, the AC50 was 33.6 µM (active) in experiment [1]; 29.2 µM (active) in experiment [2]; 31.9 µM (active) in experiment [3]; 33.1 µM (active) in experiment [5]; 31.3 µM (active) in experiment [7]. In addition, the outcome in experiment [4] and in experiment [6] was inactive.

In the case of `CC1CCC(C(C)CS)CC1S` (centres undefined), the AC50 is 8.17 µM (active) in experiment [1]; 5.96 µM (active) in experiment [2]; 9.71 µM (active) in experiment [3]; 9.28 µM (active) in experiment [5]; 7.89 µM (active) in experiment [7]. Also, the outcome in experiment [4] and in experiment [6] was inactive.

Values taken from PubChem BioAssay (EPA / NIEHS).
